Only some compounds are listed: those with a hit (about 5.2% of all), similar ones and a draw of the others.
Tau fibril FP: qHTS for Inhibitors of Tau Fibril Formation, Fluorescence Polarization; AID 1468, 2008; Potency, µM (top dose mostly 57.7 µM), usual class: inhibitors; 0.39% of 280,000 active; K18 P301L tau heparin fibrillization, Alexa594 FP, 6 h; note: nearly all actives have a fitted effect of over 55% in size
Target sequence (P10636 561-689 P618L limits assumed): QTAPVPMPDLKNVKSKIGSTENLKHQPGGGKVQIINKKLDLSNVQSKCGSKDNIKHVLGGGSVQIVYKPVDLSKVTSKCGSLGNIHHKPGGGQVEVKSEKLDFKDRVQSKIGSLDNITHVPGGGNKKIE
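Quantitative HTS format: compounds meet 15 uM recombinant K18 P301L tau and Alexa 594-tau tracer in 100 mM sodium acetate pH 7; 20 uM heparin triggers fibrillization at 37 C over 6 hr; FP gives the signal.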
Sfp PPTase inh: qHTS Assay for Inhibitors of Bacillus subtilis Sfp phosphopantetheinyl transferase (PPTase) | 4'-phosphopantetheinyl transferase ffp (Bacillus subtilis), Q9F4F7 | Biochemical Sfp PPTase activity, qHTS | Potency, µM, usual class: inhibitors | 3.5% of 310,000 active | AID 1490, 2009;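 note: the enzyme is Sfp with the accession as filed and its product quenches rhodamine fluorescence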
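Step 1, compound plus 15 nM Sfp-PPTase, 15 min, room temperature. Step 2, add rhodamine-CoA (5 uM) and BHQ-2-YbbR (12.5 uM). Step 3, read 525/598 nm fluorescence at 0 and 30 min.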
Coupling enz: qHTS Assay for Inhibitors of Fructose-1,6-bisphosphate Aldolase from Giardia Lamblia: Coupling assay counterscreen; activity change, negative = inhibition, % at 58.2 µM, hits read low; AID 2472, 2010; 0.67% of 290,000 active; coupling enzyme system counterscreen, AmpLite Red fluorescence; in the data active = activity change below about -30%
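Compounds tested against the coupling enzymes alone at 57.5 uM final; readout was AmpLite Red fluorescence (525/598 nm) after 20 min at RT.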
Tau fluor counter: Counterscreen qHTS for Inhibitors of Tau Fibril Formation, Fluorescence Polarization; 0.93% of 280,000 active; AID 1463, 2008; tau K18 P301L Alexa594 fluorescence, heparin fibrillization; Potency, µM (titrated, usually from 57.7 µM); note: nearly all actives have a fitted effect of over 55% in size
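Human K18 P301L tau (15 uM unlabeled plus 0.24 uM Alexa 594-labeled, final) in 100 mM sodium acetate pH 7 was mixed with compound and 20 uM heparin and incubated 6 hr at 37 C.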
Tau fibril ThT: qHTS for Inhibitors of Tau Fibril Formation, Thioflavin T Binding | AID 1460, 2008 | 2.1% of 270,000 active | Potency, µM (top dose mostly 57.4 µM), actives largely listed as inhibitors | recombinant tau K18 P301L (four-repeat tau fragment), heparin-induced fibrillization, ThT fluorescence; note: nearly all actives have a fitted effect of over 55% in size
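K18 P301L tau (15 uM + 0.24 uM Alexa 594-tagged), heparin 20 uM, NaOAc pH 7, 6 h 37 C; ThT 30 uM, 1 h RT, ex 450/em 510 nm.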
Of the large screens only hits and unclear results are named; the others gave an inactive call; [ ] = dose if it differs, or a comment. Unless noted, calls come from the whole dose curve; as a rule, active = well fitted curve in the direction sought with a large enough effect; inconclusive = small, poorly fitted or top-dose-only effect, or another doubt; inactive = no such curve, though single readings can be large; an effect the other way counts as inactive or inconclusive.

CCc1cccc2nc3c(c([Si](CC)(CC)CC)c12)Cn1c-3cccc1=O	Sfp PPTase inh 79µM, Tau fibril ThT inconclusive
O=C1C=C(NCc2ccccc2)c2ccccc2C1=O	Tau fibril FP inconclusive, Sfp PPTase inh 22µM, Coupling enz -87, Tau fibril ThT 14µM
COc1ccc(N2CCN(C(c3ccccc3)c3sc4nc(-c5ccco5)nn4c3O)CC2)cc1 (centres undefined)	Tau fluor counter inconclusive, Tau fibril ThT inconclusive (no result: Sfp PPTase inh, Coupling enz)
COc1ccccc1NS(=O)(=O)c1cc(NC(=O)c2[nH]c(C)c(C(C)=O)c2C)ccc1N1CCOCC1	Tau fibril FP inconclusive, Tau fluor counter 13µM[quencher]
CCOC(=O)N1CCc2c(sc(NCc3ccc(N(C)C)cc3)c2C(=O)Nc2ccccc2OCC)C1	Tau fluor counter inconclusive, Tau fibril ThT inconclusive (no result: Sfp PPTase inh, Coupling enz)
Cc1ccccc1OCC(=O)N(Cc1ccc(N(C)C)cc1)CC1CCCO1 (centres undefined)	none (no result: Sfp PPTase inh, Coupling enz)
COc1cc2c(=O)n(Cc3ccccc3Cl)c(=O)n(CC(=O)Nc3ccc(C)c(C)c3)c2cc1OC	Tau fibril FP inconclusive (no result: Sfp PPTase inh, Coupling enz)
Cn1c(-c2ccc(Br)o2)nc2cc(Br)ccc21	Sfp PPTase inh 40µM, Tau fibril ThT inconclusive
COc1cc(C(=O)Nc2cccc(OCc3cc(=O)n4c(C)csc4n3)c2)cc(OC)c1OC	Tau fibril FP inconclusive, Tau fluor counter inconclusive (no result: Sfp PPTase inh, Coupling enz)
CCS(=O)(=O)c1ccc(O)c(Nc2cc(C)nc(SC)n2)c1	none (no result: Sfp PPTase inh, Coupling enz)
Cc1cc(C)n(CC(O)Cn2c3ccc(Br)cc3c3cc(Br)ccc32)c(=O)n1 (centres undefined)	none
COc1cc(/C=N/Nc2nc(=O)[nH]nc2C)cc([N+](=O)[O-])c1O	Sfp PPTase inh 56µM, Tau fibril ThT 14µM
CCOc1ccc(C2=C(C(=O)CC)Sc3nncn3N2C(=O)CC)cc1	Tau fibril ThT 3.2µM (no result: Sfp PPTase inh, Coupling enz)
CCN1CCN(CCNC(=O)c2ccc(/C=C3/Sc4ccccc4N(Cc4cccc(Cl)c4)C3=O)cc2)CC1	Tau fibril FP inconclusive, Sfp PPTase inh 50µM, Tau fibril ThT inconclusive
Cc1nonc1CN(C)C(=O)c1cc(COc2ccc(F)cc2Cl)on1	none (no result: Tau fibril FP, Coupling enz, Tau fluor counter, Tau fibril ThT)
CCc1cc(=S)n2c([nH]c3ccccc32)c1C#N	Sfp PPTase inh 45µM, Tau fluor counter inconclusive, Tau fibril ThT inconclusive
O=C(Nc1ccc(N2CCCC2)c(Cl)c1)c1ccc([N+](=O)[O-])o1	Tau fluor counter 14µM[quencher], Tau fibril ThT 8.9µM
CC(C)(C)C1=Nn2c(nnc2-c2n[nH]c3c2CCC3)SC1	Sfp PPTase inh 25.1µM
CCOC(=O)CCSc1nc(N2CCOCC2)c2c(c1C#N)CC(C)(C)OC2	none (no result: Tau fibril FP, Tau fluor counter, Tau fibril ThT)
CC1=NN(c2ccccc2)C(=O)/C1=C/c1ccc[nH]1	Tau fibril ThT 13µM
COc1ccc(-c2nc3cc(NC(=O)c4ccc(C)cc4)ccc3o2)cc1Cl	Tau fibril FP inconclusive, Tau fibril ThT inconclusive (no result: Sfp PPTase inh, Coupling enz)
CCC(=O)NC[C@H](Cc1ccc(OCCc2nc(-c3ccccc3)oc2C)cc1)N/C(C)=C\C(=O)c1ccc(C(F)(F)F)cc1	none (no result: Tau fibril FP, Tau fluor counter, Tau fibril ThT)
O=C(CSc1ccc2nnc(-c3cccc(F)c3)n2n1)NCc1ccco1	none
COc1ccc(C(=O)N/C(=C\c2ccco2)C(=O)OCc2ccco2)cc1	none (no result: Tau fibril ThT)
CCOc1ccc(CNC(=O)c2c(C)nn(-c3ccc(F)cc3)c2-n2cccc2)cc1	none (no result: Sfp PPTase inh, Coupling enz)
Cc1ccc(-c2c(CN3CCN(c4cc(Cl)ccc4C)CC3)csc2C)cc1	none (no result: Sfp PPTase inh, Coupling enz)
Cc1cc2c(NC(=O)CC(C)(C)CC(=O)O)cccc2nn1	Coupling enz -36 (no result: Tau fibril ThT)
C=CCN1C(=O)C2(NNc3ccccc3O2)c2ccccc21 (centres undefined)	Sfp PPTase inh inconclusive, Tau fluor counter 12.6µM[quencher], Tau fibril ThT 7.08µM
c1ccc(N(c2ccccc2)c2nc(N3CCCC3)nc(-n3ccnc3)n2)cc1	Sfp PPTase inh 44.7µM, Tau fibril ThT inconclusive
Cc1cc(C)c(C#N)c(Nc2ccccc2Cl)n1	none
O=[N+]([O-])c1cc(Cl)cc(/C=N/NC(=S)Nc2ccc(S(=O)(=O)N3CCOCC3)cc2)c1O	Sfp PPTase inh inconclusive, Tau fluor counter inconclusive, Tau fibril ThT 10µM
CC1=C(c2ccc(C)cc2)S(=O)(=O)N=C1N1CCN(c2ccccc2)CC1	none (no result: Sfp PPTase inh, Coupling enz)
COc1ccc(-c2nc(C(=O)O)cs2)cc1OC	none
COc1ccc(C(=O)N/N=C/c2c[nH]c3ccccc23)cc1	none (no result: Tau fibril FP, Tau fluor counter, Tau fibril ThT)
CCCCN1C(=O)C2(NNc3ccccc3O2)c2ccccc21 (centres undefined)	Sfp PPTase inh inconclusive, Tau fluor counter 11.2µM[quencher], Tau fibril ThT 11.2µM
Cc1ccc(N=C2NC(=O)/C(=C\c3ccsc3)S2)c(C)c1	Sfp PPTase inh 79.4µM
CCC(C)(C)n1nnnc1C(c1cc2cc(C)cc(C)c2[nH]c1=O)N1CCN(Cc2ccc3c(c2)OCO3)CC1 (centres undefined)	Sfp PPTase inh 63µM
COc1ccc(NC(=O)Cc2ccc(Cl)c(Cl)c2)cn1	none
Cc1ccc(CNC(=O)[C@H](C)[C@H]2C[C@]2(C)[C@H](NC(=O)OCc2ccccc2)c2ccccc2)c(F)c1F	none
CC(=O)Nc1ccc(Nc2ccc3c4c(cc(=O)n3C)-c3ccccc3C(=O)c24)cc1	Tau fluor counter inconclusive, Tau fibril ThT inconclusive
CCOC(=O)c1ccc(NC(=O)C2CCCN(c3ccc(Sc4ccc(C)cc4)nn3)C2)cc1 (centres undefined)	none (no result: Sfp PPTase inh, Coupling enz)
Cc1cccc(-c2nnc(SCc3ccccc3)o2)c1	none
COC(=O)CCC(=O)Nc1cccc2c(NC(=O)CCC(=O)OC)cccc12	none
CC1=NN(c2ccccc2)C(=O)/C1=C\c1cc(C)n(-c2ccccc2)c1C	Tau fibril ThT 7.9µM
CCOc1cccc(=O)c2c(C)n(C)c(C)c12	Tau fibril ThT 16µM
CCOc1cc(C2CC(=O)N3CN(C4CCCCC4)CSC3=C2C#N)ccc1O (centres undefined)	Tau fibril FP inconclusive, Sfp PPTase inh 3.55µM, Coupling enz -35.2, Tau fibril ThT 14.1µM
CN1CCN(c2ccnc(-c3ccoc3)n2)CC1	Sfp PPTase inh 79µM (no result: Tau fibril FP, Tau fluor counter, Tau fibril ThT)
S=c1[nH]c2ccccc2n1CCOc1ccccc1	Sfp PPTase inh 89µM (no result: Tau fibril FP, Tau fluor counter, Tau fibril ThT)
COc1ccc(/C=C(/C(=O)c2cccs2)N2C=CC=CC2=C(C#N)C#N)cc1	Tau fibril FP inconclusive, Sfp PPTase inh 3.5µM, Tau fibril ThT 28µM
COc1ccc(C2CC(=O)c3cnc4c(-c5ccc(F)cc5)c(C)nn4c3C2)cc1OC (centres undefined)	none (no result: Sfp PPTase inh, Coupling enz)
COc1ccccc1OCCCC(=O)Nc1ccc(N2CCOCC2)cc1	Tau fibril ThT inconclusive
COc1cc(/C=N/NC(=O)[C@H](Cc2c[nH]c3ccccc23)NC(=O)OCC(C)C)cc([N+](=O)[O-])c1O	Tau fibril FP inconclusive, Tau fluor counter inconclusive, Tau fibril ThT 14µM
